Inhibition data for four compounds are collected here from ChEMBL document CHEMBL1961873, “Compounds: GSK PKIS; Assays: Nanosyn kinase panel” (2012).

SMILES strings stand for the structures.

Experiment [1] deals with T1, Ephrin type-B receptor 2 (Homo sapiens) (UniProt P29323).
T1 sequence (whole entry): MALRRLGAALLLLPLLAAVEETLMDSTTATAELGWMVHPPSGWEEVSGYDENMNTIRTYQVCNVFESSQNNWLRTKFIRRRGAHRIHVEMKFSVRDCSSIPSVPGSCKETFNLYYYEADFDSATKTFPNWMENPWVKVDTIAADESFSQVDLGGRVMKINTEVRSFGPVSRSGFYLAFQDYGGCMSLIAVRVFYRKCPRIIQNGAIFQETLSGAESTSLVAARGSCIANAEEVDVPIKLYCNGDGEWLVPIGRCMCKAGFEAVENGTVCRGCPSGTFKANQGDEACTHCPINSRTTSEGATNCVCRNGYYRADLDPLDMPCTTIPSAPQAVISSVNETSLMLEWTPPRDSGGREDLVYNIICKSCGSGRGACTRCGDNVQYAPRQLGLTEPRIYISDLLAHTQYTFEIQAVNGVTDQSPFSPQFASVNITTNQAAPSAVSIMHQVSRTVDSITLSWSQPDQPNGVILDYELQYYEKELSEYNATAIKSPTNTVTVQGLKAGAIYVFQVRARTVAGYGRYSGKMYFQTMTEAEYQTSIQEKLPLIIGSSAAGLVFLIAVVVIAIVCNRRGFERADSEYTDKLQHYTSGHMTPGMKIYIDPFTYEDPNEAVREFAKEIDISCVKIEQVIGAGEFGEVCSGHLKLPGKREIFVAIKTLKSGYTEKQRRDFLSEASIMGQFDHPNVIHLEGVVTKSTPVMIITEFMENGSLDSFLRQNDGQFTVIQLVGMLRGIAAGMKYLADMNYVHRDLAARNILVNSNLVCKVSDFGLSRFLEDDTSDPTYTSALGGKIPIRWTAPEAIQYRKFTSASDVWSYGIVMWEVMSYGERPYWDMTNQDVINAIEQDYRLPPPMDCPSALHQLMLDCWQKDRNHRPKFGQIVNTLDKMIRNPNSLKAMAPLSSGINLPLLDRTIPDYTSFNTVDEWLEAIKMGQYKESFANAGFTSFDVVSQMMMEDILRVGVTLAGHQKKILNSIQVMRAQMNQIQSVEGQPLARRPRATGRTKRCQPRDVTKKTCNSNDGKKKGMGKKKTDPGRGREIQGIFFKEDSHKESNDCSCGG
Conditions: at 1 µM.

The target in experiment [2] is T2, Ephrin type-B receptor 3 (Homo sapiens) (UniProt P54753).
T2 sequence (whole entry): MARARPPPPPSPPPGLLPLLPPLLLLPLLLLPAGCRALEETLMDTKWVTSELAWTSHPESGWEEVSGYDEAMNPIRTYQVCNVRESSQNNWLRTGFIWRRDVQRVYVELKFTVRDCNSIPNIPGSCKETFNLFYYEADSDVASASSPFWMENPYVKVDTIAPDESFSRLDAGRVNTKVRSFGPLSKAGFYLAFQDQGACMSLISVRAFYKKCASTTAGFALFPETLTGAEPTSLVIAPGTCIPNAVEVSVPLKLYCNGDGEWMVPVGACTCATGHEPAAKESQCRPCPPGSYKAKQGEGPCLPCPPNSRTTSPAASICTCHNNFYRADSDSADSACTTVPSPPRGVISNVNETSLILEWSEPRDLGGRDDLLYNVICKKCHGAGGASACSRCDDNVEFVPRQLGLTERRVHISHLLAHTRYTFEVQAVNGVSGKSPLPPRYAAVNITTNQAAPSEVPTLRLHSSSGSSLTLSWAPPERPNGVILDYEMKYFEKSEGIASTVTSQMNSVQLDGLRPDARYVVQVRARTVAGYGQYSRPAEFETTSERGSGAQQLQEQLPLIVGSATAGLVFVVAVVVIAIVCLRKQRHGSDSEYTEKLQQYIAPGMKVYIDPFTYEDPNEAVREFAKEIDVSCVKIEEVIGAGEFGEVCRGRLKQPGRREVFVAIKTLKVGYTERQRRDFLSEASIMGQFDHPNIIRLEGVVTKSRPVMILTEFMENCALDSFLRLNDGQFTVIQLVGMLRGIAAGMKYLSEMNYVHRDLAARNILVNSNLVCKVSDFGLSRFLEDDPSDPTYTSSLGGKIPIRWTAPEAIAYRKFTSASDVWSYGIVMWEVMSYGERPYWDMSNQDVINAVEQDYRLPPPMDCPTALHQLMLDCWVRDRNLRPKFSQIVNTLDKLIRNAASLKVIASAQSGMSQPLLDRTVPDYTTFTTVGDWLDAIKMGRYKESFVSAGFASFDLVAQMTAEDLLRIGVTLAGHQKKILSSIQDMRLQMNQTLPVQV
The following applies: at 0.1 µM.

Experiment [3] concerns the target T2, Ephrin type-B receptor 3 (Homo sapiens). The following applies: at 1 µM.
Experiment [4] addresses T3, Ephrin type-B receptor 4 (Homo sapiens) (UniProt P54760).
T3 sequence (whole entry): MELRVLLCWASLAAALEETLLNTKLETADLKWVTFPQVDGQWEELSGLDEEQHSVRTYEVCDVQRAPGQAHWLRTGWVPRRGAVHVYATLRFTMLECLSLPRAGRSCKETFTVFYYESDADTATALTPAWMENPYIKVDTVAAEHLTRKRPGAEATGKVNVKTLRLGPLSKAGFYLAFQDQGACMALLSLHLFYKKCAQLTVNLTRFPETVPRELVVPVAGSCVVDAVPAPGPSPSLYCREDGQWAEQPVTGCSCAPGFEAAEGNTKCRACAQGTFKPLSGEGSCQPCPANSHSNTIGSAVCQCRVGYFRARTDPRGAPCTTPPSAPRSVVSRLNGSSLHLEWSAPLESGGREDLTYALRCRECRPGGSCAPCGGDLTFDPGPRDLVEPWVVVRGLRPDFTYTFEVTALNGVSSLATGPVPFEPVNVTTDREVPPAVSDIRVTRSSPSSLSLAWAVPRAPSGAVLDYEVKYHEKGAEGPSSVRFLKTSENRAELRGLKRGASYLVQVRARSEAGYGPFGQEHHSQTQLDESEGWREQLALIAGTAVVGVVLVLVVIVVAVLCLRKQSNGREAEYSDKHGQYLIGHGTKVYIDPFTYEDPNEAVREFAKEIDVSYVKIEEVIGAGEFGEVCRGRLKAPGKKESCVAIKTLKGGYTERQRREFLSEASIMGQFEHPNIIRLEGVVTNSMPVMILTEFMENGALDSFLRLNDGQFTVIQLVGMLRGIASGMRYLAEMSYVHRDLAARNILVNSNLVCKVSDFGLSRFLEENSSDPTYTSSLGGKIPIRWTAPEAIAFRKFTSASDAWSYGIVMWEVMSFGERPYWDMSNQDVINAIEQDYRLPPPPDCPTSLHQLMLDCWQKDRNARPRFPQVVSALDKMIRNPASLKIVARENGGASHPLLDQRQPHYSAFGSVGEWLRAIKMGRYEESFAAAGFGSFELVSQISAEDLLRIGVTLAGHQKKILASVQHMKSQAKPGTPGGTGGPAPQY
The following applies: at 0.1 µM.

Experiment [5] concerns the target T3, Ephrin type-B receptor 4 (Homo sapiens). The following applies: at 1 µM.
In experiment [6] the target is Receptor tyrosine-protein kinase erbB-2 (Homo sapiens) (UniProt P04626). The following applies: at 0.1 µM.
Experiment [7] has the same target. The following applies: at 1 µM.
Experiment [8] deals with Receptor tyrosine-protein kinase erbB-4 (Homo sapiens) (UniProt Q15303). The following applies: at 0.1 µM.
Receptor tyrosine-protein kinase erbB-4 (Homo sapiens), sequence (Q15303 whole entry): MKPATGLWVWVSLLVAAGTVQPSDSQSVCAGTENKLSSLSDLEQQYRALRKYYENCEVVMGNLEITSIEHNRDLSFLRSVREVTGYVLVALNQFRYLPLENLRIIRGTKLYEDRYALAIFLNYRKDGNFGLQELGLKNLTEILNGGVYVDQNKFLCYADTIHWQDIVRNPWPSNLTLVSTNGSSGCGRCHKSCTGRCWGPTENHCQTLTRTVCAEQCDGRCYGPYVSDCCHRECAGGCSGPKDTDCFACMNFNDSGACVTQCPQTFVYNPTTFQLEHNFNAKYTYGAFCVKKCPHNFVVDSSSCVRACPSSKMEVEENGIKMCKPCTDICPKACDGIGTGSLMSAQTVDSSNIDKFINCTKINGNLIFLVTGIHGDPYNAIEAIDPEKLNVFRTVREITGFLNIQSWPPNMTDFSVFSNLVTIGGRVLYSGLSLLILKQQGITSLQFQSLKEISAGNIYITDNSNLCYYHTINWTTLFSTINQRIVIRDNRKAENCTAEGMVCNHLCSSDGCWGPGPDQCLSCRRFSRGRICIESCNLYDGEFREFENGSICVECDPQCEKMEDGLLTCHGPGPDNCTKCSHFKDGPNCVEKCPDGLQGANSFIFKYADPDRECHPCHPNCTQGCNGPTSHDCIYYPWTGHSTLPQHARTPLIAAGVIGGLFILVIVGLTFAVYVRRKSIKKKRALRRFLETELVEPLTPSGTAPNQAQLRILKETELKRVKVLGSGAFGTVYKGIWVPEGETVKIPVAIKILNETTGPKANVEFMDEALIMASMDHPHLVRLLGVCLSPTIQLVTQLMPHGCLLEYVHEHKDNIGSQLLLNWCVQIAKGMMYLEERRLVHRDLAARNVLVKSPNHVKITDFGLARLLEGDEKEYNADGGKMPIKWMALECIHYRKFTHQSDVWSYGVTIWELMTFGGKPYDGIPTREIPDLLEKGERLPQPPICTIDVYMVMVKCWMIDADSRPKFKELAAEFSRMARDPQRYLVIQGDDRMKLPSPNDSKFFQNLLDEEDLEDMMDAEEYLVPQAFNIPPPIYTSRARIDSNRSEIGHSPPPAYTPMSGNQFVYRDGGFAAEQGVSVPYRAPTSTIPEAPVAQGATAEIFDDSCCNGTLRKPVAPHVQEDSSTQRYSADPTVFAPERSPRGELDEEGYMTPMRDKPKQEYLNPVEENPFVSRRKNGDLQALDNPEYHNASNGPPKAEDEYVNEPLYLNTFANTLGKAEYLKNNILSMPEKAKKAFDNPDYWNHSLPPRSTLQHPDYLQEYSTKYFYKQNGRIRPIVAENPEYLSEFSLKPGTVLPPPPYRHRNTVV
For experiment [9] the target is unchanged. Conditions: at 1 µM.
Experiment [10] addresses Tyrosine-protein kinase Fer (Homo sapiens) (UniProt P16591). Conditions: at 0.1 µM.
Experiment [11] shares this target. The following applies: at 1 µM.
The target of experiment [12] is Tyrosine-protein kinase Fes/Fps (Homo sapiens) (UniProt P07332). Conditions: at 0.1 µM.
Tyrosine-protein kinase Fes/Fps (Homo sapiens), sequence (P07332 whole entry): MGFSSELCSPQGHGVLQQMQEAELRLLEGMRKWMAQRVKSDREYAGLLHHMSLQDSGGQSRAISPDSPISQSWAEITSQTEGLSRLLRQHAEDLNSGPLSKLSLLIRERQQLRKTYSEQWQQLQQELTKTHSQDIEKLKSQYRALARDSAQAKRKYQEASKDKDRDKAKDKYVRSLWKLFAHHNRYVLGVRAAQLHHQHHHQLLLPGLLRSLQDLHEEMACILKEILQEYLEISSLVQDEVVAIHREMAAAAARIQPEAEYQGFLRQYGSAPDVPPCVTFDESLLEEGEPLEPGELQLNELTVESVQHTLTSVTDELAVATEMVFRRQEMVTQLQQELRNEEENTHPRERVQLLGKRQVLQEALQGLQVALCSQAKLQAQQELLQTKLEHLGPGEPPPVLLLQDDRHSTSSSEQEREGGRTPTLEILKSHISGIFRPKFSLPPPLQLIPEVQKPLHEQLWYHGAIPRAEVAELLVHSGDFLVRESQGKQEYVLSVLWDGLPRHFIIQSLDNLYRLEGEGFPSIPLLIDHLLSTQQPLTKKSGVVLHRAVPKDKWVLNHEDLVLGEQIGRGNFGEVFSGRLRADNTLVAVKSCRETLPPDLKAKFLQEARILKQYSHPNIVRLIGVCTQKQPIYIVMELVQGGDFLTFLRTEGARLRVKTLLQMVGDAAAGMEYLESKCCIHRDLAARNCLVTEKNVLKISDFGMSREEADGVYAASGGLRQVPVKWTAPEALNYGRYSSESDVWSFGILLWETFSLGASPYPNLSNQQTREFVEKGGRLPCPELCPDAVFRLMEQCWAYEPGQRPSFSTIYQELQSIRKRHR
Experiment [13] has the same target. Conditions: at 1 µM.
Experiment [14] concerns the target Fibroblast growth factor receptor 1 (Homo sapiens) (UniProt P11362). The following applies: at 0.1 µM.
Experiment [15] has the same target. Conditions: at 1 µM.
Experiment [16] concerns the target Fibroblast growth factor receptor 2 (Homo sapiens) (UniProt P21802). The following applies: at 0.1 µM.
Experiment [17] has the same target. The following applies: at 1 µM.
For experiment [18], the target named is Fibroblast growth factor receptor 3 (Homo sapiens) (UniProt P22607). The following applies: at 0.1 µM.
Fibroblast growth factor receptor 3 (Homo sapiens), sequence (P22607 23-806 limits assumed): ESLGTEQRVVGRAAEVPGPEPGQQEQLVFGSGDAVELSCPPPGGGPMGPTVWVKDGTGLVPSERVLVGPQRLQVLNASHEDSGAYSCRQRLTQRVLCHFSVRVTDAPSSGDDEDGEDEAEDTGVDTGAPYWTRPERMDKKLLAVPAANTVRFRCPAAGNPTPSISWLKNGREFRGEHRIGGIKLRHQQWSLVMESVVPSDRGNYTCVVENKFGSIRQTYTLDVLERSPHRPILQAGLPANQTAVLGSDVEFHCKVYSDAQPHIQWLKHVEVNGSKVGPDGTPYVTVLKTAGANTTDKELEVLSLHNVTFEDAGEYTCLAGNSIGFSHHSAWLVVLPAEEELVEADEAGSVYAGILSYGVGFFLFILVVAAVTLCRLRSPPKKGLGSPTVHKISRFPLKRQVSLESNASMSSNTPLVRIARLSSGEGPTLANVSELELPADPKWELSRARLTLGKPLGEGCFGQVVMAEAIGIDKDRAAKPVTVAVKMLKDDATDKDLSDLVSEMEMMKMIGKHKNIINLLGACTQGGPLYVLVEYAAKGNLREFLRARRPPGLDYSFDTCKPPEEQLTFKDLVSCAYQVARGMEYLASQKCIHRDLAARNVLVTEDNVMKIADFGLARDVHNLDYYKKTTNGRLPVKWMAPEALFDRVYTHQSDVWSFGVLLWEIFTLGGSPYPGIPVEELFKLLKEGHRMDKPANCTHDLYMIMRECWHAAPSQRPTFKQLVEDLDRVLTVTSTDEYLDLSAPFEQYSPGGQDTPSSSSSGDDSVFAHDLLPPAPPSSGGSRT
Experiment [19] has the same target. The following applies: at 1 µM.
For experiment [20], the target named is Fibroblast growth factor receptor 4 (Homo sapiens) (UniProt P22455). The following applies: at 0.1 µM.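 Also: values are mean percent inhibition of FGFR4.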

Fibroblast growth factor receptor 2 (Homo sapiens), sequence (P21802 22-821 limits assumed): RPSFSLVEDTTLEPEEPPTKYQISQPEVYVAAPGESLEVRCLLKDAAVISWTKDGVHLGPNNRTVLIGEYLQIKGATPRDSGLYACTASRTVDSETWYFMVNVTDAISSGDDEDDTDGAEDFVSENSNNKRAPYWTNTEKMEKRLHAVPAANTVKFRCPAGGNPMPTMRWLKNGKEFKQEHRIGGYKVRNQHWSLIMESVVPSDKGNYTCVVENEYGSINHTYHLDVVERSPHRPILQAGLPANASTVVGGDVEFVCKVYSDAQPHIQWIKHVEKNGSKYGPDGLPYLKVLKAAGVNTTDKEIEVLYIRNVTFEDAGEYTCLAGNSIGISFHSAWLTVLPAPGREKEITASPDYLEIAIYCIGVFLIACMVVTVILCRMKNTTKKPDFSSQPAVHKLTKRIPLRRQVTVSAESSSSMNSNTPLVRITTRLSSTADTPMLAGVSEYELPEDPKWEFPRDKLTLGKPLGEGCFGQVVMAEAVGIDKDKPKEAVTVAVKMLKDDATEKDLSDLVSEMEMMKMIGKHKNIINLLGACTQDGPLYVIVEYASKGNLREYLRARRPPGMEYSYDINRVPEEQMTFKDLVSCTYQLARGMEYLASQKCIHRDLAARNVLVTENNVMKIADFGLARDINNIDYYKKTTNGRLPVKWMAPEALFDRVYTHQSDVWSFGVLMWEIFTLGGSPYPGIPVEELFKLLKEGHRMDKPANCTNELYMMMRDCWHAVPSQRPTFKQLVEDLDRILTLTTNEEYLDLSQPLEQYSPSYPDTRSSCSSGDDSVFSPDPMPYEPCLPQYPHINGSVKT
Tyrosine-protein kinase Fer (Homo sapiens), sequence (P16591 whole entry, looked up): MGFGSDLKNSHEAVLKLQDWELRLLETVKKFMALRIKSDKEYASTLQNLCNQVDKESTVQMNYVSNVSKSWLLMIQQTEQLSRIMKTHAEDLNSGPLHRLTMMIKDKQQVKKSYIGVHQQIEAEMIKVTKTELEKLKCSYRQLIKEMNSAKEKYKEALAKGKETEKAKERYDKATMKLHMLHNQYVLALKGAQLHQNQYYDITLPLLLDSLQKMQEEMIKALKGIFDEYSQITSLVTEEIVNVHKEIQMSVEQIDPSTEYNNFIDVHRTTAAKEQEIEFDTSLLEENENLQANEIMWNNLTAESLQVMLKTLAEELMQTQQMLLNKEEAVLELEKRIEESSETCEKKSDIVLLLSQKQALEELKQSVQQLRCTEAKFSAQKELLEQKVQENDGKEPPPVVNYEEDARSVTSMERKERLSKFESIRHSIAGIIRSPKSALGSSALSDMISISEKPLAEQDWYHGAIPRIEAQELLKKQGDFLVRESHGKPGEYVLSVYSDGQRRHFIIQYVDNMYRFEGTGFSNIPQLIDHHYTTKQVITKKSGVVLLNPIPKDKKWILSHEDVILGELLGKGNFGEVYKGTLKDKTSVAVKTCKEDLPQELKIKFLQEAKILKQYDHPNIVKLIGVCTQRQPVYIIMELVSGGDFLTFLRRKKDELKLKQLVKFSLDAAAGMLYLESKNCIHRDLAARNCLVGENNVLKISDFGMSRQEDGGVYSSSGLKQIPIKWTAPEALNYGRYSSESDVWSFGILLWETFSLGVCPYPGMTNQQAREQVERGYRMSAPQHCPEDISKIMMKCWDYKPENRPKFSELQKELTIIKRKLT

What is called inhibition is the change of the read-out against control, counted positive when it falls. For `CCS(=O)(=O)c1ccc(OC)c(Nc2ncc(-c3cccc(C(C)=O)c3)o2)c1`, the inhibition in experiment [1] turned out to be 21.8%; in experiment [2], 3.26%; in experiment [3] it was 5.98%; in experiment [4], 1.8%; in experiment [5], 6.82%; in experiment [6], 2.14%. For the same compound, the inhibition in [7] came to 6.11%; in experiment [8], 7.58%; in [9], 11.1%; in experiment [10], 1.02%; in experiment [11], 3.06%; in experiment [12] it was 1.69%. In addition, the inhibition in [13] was 2.72%; in experiment [14], 4.89%; in experiment [15], 12.9%; in experiment [16], 17.2%; in experiment [17], 52.6%; in experiment [18], 20%. The inhibition in [19] was determined as 60%; in experiment [20], 1.41%.
With `COc1ccc2ncn(-c3cc(O[C@H](C)c4ccccc4C(F)(F)F)c(C(N)=O)s3)c2c1`, the inhibition in experiment [1] was 1.95%; in [2], 1.32%; in [3], 0.52%; in experiment [4] it was -1.21%; in [5], 1.77%; in experiment [6], -0.36%. In addition, the inhibition was -1.72% in [7]; 1.06% in [8]; 3.12% in [9]; 1.06% in [10]; 3.58% in experiment [11]; -0.21% in [12]. The inhibition in [13] is 0.25%; in experiment [14], 1.11%; in [15], -0.51%; in experiment [16] it was -2.58%; in experiment [17], 5.48%; in experiment [18], 0.12%. In addition, the values for the inhibition in experiment [19] and in experiment [20] were 3.58% and 0.21%, respectively.
Consider `Fc1ccc(Nc2nccc(-c3c(-c4ccc(C(F)(F)F)cc4)nn4ncccc34)n2)cc1F`, for which the inhibition was 6.54% in experiment [1]; 4.44% in experiment [2]; 1.93% in [3]; 2.27% in experiment [4]; 1.26% in experiment [5]; -0.32% in [6]. Moreover, the inhibition in [7] is -1.28%; in [8] it was 9.22%; in experiment [9], 10.4%; in [10], 4.97%; in [11], 4.28%; in [12] it was 3.21%. The inhibition in experiment [13] is 3.35%; in experiment [14] it was 7.42%; in [15], 4.6%; in [16], 5.3%; in experiment [17] it was 6.72%; in [18], 6.52%. The inhibition in [19] is 4.25%; in experiment [20], -0.65%.
As to `N#Cc1cccc(Nc2ncc(-c3ccccc3)o2)c1`, the inhibition in [1] came out at 0.63%; in experiment [2] it was 3.66%; in [3] it was 1.53%; in [4], 0.33%; in [5], 0.44%; in experiment [6], 2.68%. The inhibition was found to be 4.17% in [7]; 6.42% in experiment [8]; 9.11% in experiment [9]; 1.76% in experiment [10]; 5.33% in experiment [11]; 0.93% in experiment [12]. Further, the inhibition in experiment [13] was 1.79%; in experiment [14], -4.35%; in experiment [15], 2.95%; in [16], 2.66%; in experiment [17] it was 7.1%; in experiment [18], 2.72%. The figures for the inhibition in experiment [19] and in experiment [20] were 4.48% and -2.65%, respectively.
